The source of these data is PubChem BioAssay AID449762 (Southern Research Specialized Biocontainment Screening …, 2010).

As a reminder, the inhibition is the change of the read-out against control, counted positive when it falls.

The campaign covered roughly 330,000 compounds. About 1,900 (0.58%) were called active. About 4% were inconclusive and are not listed. Not all results are given here. Entries with a potency or affinity are not part of this list. Unmarked numbers belong to inactive results. No stated cut-off is given here; in the data, inconclusive means inhibition above about 70% without an active follow-up result; inactive means below that.

A short description of the assay: M. tuberculosis growth inhibition, HTS (AID 449762).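 Further: bacterial growth assessed after seven days of incubation.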 The note with it: M. tuberculosis H37Rv growth inhibition, 7H9 media; at 25 µM; hits give high values.
For `O=C(O)CC(Cc1ccc(Cl)cc1)C(=O)NCc1ccccc1` (stereo not given), the inhibition is -1.83%.

In the case of `O=C(O)c1cnn(-c2nc(-c3cccc(F)c3)cs2)c1C(F)(F)F`, the inhibition is -9.37%.

As for `CCCNC(=O)c1ccccc1NC(=O)Nc1ccccc1C`, the inhibition is -3.01%.

For `COc1ccc2cc1Oc1ccc(cc1)CC1c3c(cc(OC)c4c3Oc3cc5c(cc3O4)CCNC5C2)CCN1C` (stereo not given), the inhibition was 2.26%.

With `COc1ccc2cc1Oc1ccc(cc1)C[C@H]1c3cc(c(OC)cc3CCN1C)Oc1c(OC)c(OC)cc3c1[C@H](C2)N(C)CC3`, the inhibition was -2.74%.

Consider `COc1ccc(NC(=O)C2CCCO2)cc1Cl` (stereo not given), for which the inhibition was 55.9%.

For the compound `COc1cc(C(=O)NCCOc2ccc(Cl)cc2)ccc1OCc1c(C)noc1C`, the inhibition was -3.72%.

On to `CCCC(=O)Nc1ccc2c(c1)nc(CN1CCCC1)n2C`, for which the inhibition is -1.98%.

As for `Cc1cc(C)n2nc(C(=O)OC(C)C(=O)c3ccccc3)nc2n1` (stereo not given), the inhibition was 7.53%.

As to `Cc1ccc(-c2cc(C(=O)NCCCn3ccnc3)c3cc(Br)ccc3n2)o1`, the inhibition was 4.01%.

Turning to `O=C(NCCCn1ccnc1)c1cc(-c2cccnc2)nc2ccc(Br)cc12`, the inhibition is 4.38%.

As to `COc1ccc(OCC(O)Cn2c(N)nc3c2c(=O)[nH]c(=O)n3C)cc1` (stereo not given), the inhibition is -6.1%.

Consider `Cc1cc(C(=O)Nc2sc3c(c2C#N)CCC(C(C)(C)C)C3)no1` (stereo not given), for which the inhibition was -1.37%.

For the compound `CC1CCc2sc(-c3n[nH]c(=S)o3)cc2C1` (stereo not given), the inhibition is 4.83%.

In the case of `Cc1[nH]c(C(=O)N/N=C/c2ccc(C(=O)O)cc2)c(C)c1C(=O)N/N=C/c1ccc(C(=O)O)cc1`, the inhibition is 2.47%.

As to `N/C(=N\OC(=O)N1c2ccccc2Sc2ccccc21)c1ccc(Br)cc1`, the inhibition is -4.44%.

In the case of `CCOC(=O)N1c2ccccc2Sc2ccccc21`, the inhibition was 10.8%.

On to `O=C(O)C(Cc1cnc[nH]1)NS(=O)(=O)c1ccc(Cl)cc1` (stereo not given), for which the inhibition was 0.91%.

As for `CN1CCN(C(=S)c2ccc(N(C)C)cc2)CC1`, the inhibition is -4.96%.

`O=[N+]([O-])c1cccc(/C=N/Nc2nccnc2Cl)c1`: the inhibition is -0.09%.

As for `COc1ccc(CN2CCC(N3CC(C)OC(C)C3)CC2)c(OC)c1` (stereo not given), the inhibition is 1.06%.

For `COc1cc(-c2ccc3oc(-c4ccsc4)c(C#CC4(O)CCCCC4)c3c2)cc(OC)c1OC`, the inhibition is 51.2%.

Regarding `CCn1nnc2c(=O)oc3ccccc3c21`, the inhibition is 28.6%.

For the compound `CC(C)n1nnc2c(=O)oc3ccccc3c21`, the inhibition was 48%.

Consider `CC1CC(C)CN(C(=O)Cn2nnc(-c3ccc(Br)cc3)n2)C1` (stereo not given), for which the inhibition was 2.83%.

In the case of `CCOC(=O)Cn1c(=O)cc(C)c2cccc(C)c21`, the inhibition was 57.9%.

With `CCOC(=O)Cn1c(C)cc(=O)c2cccc(C)c21`, the inhibition is 16.2%.

For the compound `COc1ccc(CC(=O)NCc2nnc(SCC(=O)Nc3ccccc3)n2C)cc1`, the inhibition was 4.29%.

In the case of `O=C(NCC(=O)N1CCN(c2ccccc2O)CC1)c1ccccc1`, the inhibition was 7.74%.

As for `CCCCCCC1CC(CCc2nc(=S)[nH][nH]2)C(=O)O1` (stereo not given), the inhibition was -0.55%.

As to `COC(=O)c1cc(C(=O)NCC2CCCCC2)cc([N+](=O)[O-])c1`, the inhibition is -5.46%.

Take `O=C(NCC1CCCCC1)c1cccc([N+](=O)[O-])c1`: the inhibition is 4.44%.

Consider `CCOC(=O)C1(CC2CC2)CCN(Cc2cc(Cl)c(O)c(OC)c2)CC1`, for which the inhibition was -1.14%.

For the compound `CCCCn1c(=O)c(C(=O)NCc2ccc(Cl)cc2)c(O)c2ccccc21`, the inhibition is 13%.

As for `O=[N+]([O-])c1cc(C(F)(F)F)cc([N+](=O)[O-])c1N1CCCNCC1`, the inhibition is -2.74%.

For `Cc1ccc(N=Nc2ccc(O)c3ncccc23)cc1`, the inhibition is 63.9%.

As to `COc1ccc(N=Nc2ccc(O)c3ncccc23)cc1`, the inhibition was 64.2%.

With `COc1ccc(OCCNC(=O)CCCO)cc1`, the inhibition is -4.06%.

For the compound `Cc1ccsc1/C=N/NC(=O)c1ccc(Cn2cc(Br)cn2)o1`, the inhibition is -7.92%.

`O=C1Nc2cc(C(=O)NCC3CCCO3)ccc2S/C1=C/c1ccccc1F` (stereo not given): the inhibition was 2.49%.

As to `COc1ccc(-c2csc(/C(C#N)=C\c3cccc([N+](=O)[O-])c3)n2)cc1`, the inhibition is 9.75%.

Turning to `COc1ccc(-c2csc(/C(C#N)=C\c3ccc(OC)c([N+](=O)[O-])c3)n2)cc1`, the inhibition is 11.1%.

Consider `Cc1ccc(C#CC[N+]2(C)CCCCC2)cc1`, for which the inhibition is -6.71%.

As to `C#CC[N+]1(CC#Cc2ccc(C)cc2)CCCCC1`, the inhibition was 6.8%.

Turning to `Cc1ccc(/C=N/Nc2nnc(Cc3ccccc3)c(=O)[nH]2)o1`, the inhibition is 0.24%.

For `CCOc1ccc(-c2cc(N)n(S(=O)(=O)c3cccc4nsnc34)n2)cc1`, the inhibition is -2.37%.

Consider `O=C(NCC(c1ccco1)N1CCOCC1)C1CCCCC1` (stereo not given), for which the inhibition was 1.93%.

In the case of `O=C(CSc1ncnc2nc[nH]c12)c1ccc([N+](=O)[O-])cc1`, the inhibition was -8.27%.

Turning to `Cn1cnc([N+](=O)[O-])c1Sc1ncnc2nc[nH]c12`, the inhibition was 3.96%.

In the case of `COc1ccccc1C(=O)NC(=O)COC(=O)c1nc2nc(C)cc(C)n2n1`, the inhibition is -0.8%.

`CCc1cc2c(=O)c(-c3nc4ccccc4n3C)c(C(C)C)oc2c(CN2CCN(C)CC2)c1O`: the inhibition is 3.5%.

For the compound `CCOc1ccccc1NC1=C(Cl)C(=O)N(c2ccc(OC)cc2)C1=O`, the inhibition was -6.27%.

As to `COc1ccc(N2C(=O)C(Cl)=C(Nc3ccccc3OC)C2=O)cc1`, the inhibition was -3.72%.

Consider `O=S(=O)(c1ccc2ccccc2c1)N1CCN(CCO)CC1`, for which the inhibition was 4.19%.

Turning to `Cc1ccc(S(=O)(=O)N(CC(=O)c2ccc(Cl)cc2)C(=O)N2CCN(C)CC2)cc1`, the inhibition is -5.16%.

Regarding `COc1cccc(CC(NC(C)=O)C(=O)NC2CCN(S(=O)(=O)c3cccc4ccccc34)CC2)c1` (stereo not given), the inhibition was 1.8%.

Take `COC(=O)c1ccc(NC(=O)CSCc2ccccc2C)cc1`: the inhibition is 21.9%.

Regarding `Cc1cccc(C)c1OCc1cc(C(=O)N2CCN(c3ccccc3)CC2C)no1` (stereo not given), the inhibition was 61.7%.

As to `CCOc1ccccc1N1CCN(C(=O)c2cn(CC3CCCCC3)nn2)CC1`, the inhibition is 53.5%.

Consider `Cc1ccnc(NC(=O)c2ccc(Cl)c(NC(=O)c3ccccc3C)c2)c1`, for which the inhibition is -1.18%.

With `O=C(Nc1ccon1)Nc1cccc(Cl)c1Cl`, the inhibition was -8.3%.

Regarding `Cc1cc(C(=O)Nc2nc3ccc(S(C)(=O)=O)cc3s2)c(C)o1`, the inhibition was -11.6%.

With `Cc1ccc2cc(C(c3nnnn3CC3CCCO3)N3CCc4ccccc4C3)c(=O)[nH]c2c1` (stereo not given), the inhibition was 11.1%.

As to `NS(=O)(=O)c1ccc(N=Nc2ccc(O)c3ncccc23)cc1`, the inhibition was -1.88%.

Take `Nc1ccc(N=Nc2ccccc2)c2ccccc12`: the inhibition is -11.4%.

With `CCCC(=O)Nc1nnc(S(=O)(=O)N(CC)c2ccc(OC)cc2)s1`, the inhibition was 6.35%.

Take `O=c1[nH]c2ccccc2nc1Cc1ccc([N+](=O)[O-])cc1`: the inhibition was 1.98%.

Consider `Cc1nn(C(C)C(=O)N2CCCC2)c(=O)c2nn(-c3ccccc3)c(C)c12` (stereo not given), for which the inhibition was 4.45%.

As to `O=C([O-])c1cc(-c2ccccc2)cc(-c2ccccc2)[n+]1Cc1ccccc1`, the inhibition was 2.25%.

For `Cc1cc(-c2ccccc2)cc(C)[n+]1Cc1ccccc1`, the inhibition is 4.78%.

For `Cn1c(=O)cc(SCC(=O)N2CCOCC2)c2ccc(Cl)cc21`, the inhibition was -11.3%.

As for `Cn1c(=O)cc(SCC(=O)N2CCCC2)c2ccc(Cl)cc21`, the inhibition was 3.77%.

As to `Cc1cccc(CCNC(=O)c2cc(S(=O)(=O)N3CCCC3)cn2C)c1`, the inhibition was -6.27%.

For `Cc1ccc(/C=C/C(=O)OCC(=O)NC(=O)NCc2ccccc2)cc1`, the inhibition is -1.66%.

As for `CC1(C)CC(=O)C2=C(C1)OC(N)=C([N+](=O)[O-])C2c1cccs1` (stereo not given), the inhibition was 3.64%.

In the case of `Cc1ccc(C2C(C#N)=C(N)OC3=C2C(=O)CC(C)(C)C3)s1` (stereo not given), the inhibition is 4.01%.

On to `COC(C(=O)Nc1cccc(F)c1)c1ccccc1` (stereo not given), for which the inhibition was 1.2%.

On to `CCN1CCN(c2ccc(S(=O)(=O)N3CCCCC3)cc2NC(=O)/C=C/c2ccc([N+](=O)[O-])cc2)CC1`, for which the inhibition is 67.1%.

As to `COc1ccc(/C=C/C(=O)Nc2cc(S(=O)(=O)N3CCCCC3)ccc2N2CCCCC2)cc1OC`, the inhibition was 6.87%.

Regarding `CCCCCNC(=O)c1ccc2c(c1)ncn2-c1ccc(OC)cc1`, the inhibition is 13.7%.

With `CCOc1ccc([C@@H]2CC=C(C(=O)O)[C@H](c3ccc(Cl)cc3)N2S(=O)(=O)c2ccc(C)cc2)cc1`, the inhibition is -1.26%.

Consider `Cn1cc(CCNC(=O)CC2C(=O)NCCN2Cc2cccc(Oc3ccccc3)c2)cn1` (stereo not given), for which the inhibition was 2.08%.

As for `CCCCCNC1=CC(=O)CC(c2ccccc2)C1` (stereo not given), the inhibition is -1.58%.

On to `CN(C)CCCNC1=CC(=O)CC(c2ccccc2)C1` (stereo not given), for which the inhibition is -4.95%.

Consider `COc1ncnc2c1cnn2-c1ccccc1`, for which the inhibition was 7.17%.

On to `C=CCOn1c(=O)c(-c2ccc(OCC)cc2)[n+]([O-])c2ccccc21`, for which the inhibition was 6.39%.

Regarding `O=C(CCCSc1nc2ccccc2[nH]1)N1CCN(c2ccc([N+](=O)[O-])cc2)CC1`, the inhibition was -13.5%.

As to `CC(C)CCNC(=O)C1CCCN(S(=O)(=O)c2ccc(-n3cnnn3)cc2)C1` (stereo not given), the inhibition is 1.26%.

As to `C/C=C/C(=O)OCc1csc(CC(=O)Nc2ccccc2C)n1`, the inhibition is -2.53%.

As for `CCOC(=O)/C=C/C(=O)OCc1csc(CC(=O)Nc2ccccc2C)n1`, the inhibition was -12.3%.

Turning to `Cc1cc(NC(=O)/C(C#N)=C/c2ccc(-c3cccc(C(F)(F)F)c3)o2)n(-c2ccccc2)n1`, the inhibition was 9.74%.

For the compound `O=C(NNc1nc2ccccc2s1)Nc1ccc(F)cc1`, the inhibition is 7.66%.

With `COc1ccc(OCC(=O)NNc2nc3ccccc3s2)cc1`, the inhibition is 70%.

As for `CC(=O)NNc1nc2ccccc2s1`, the inhibition is -19.1%.

In the case of `COc1ccc2nc(NNC(=O)COc3ccccc3)sc2c1`, the inhibition was 6.88%.
